Data published in PubChem BioAssay (NCI).
Compounds without any hit were thinned out: in the full panel of roughly 83,000, 20% have a hit.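 Interpretation: 100, growth as untreated; towards 0, rising growth inhibition; 0, no net growth; 0 to -100, cell death. Compounds scoring below 10 were considered active.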 A number with no mark means an inactive call. Activity calls are given as the source filed them.

Assays:
Test in all cases: NCI-60 one-dose screen, 48 h (100 = growth as untreated, 0 = no growth, -100 = all killed)
Conditions in all cases: 10 µM unless noted
DU-145 prostate = tested on: DU-145 prostate
K-562 leukemia = tested on: K-562 leukemia
MALME-3M melanoma = tested on: MALME-3M melanoma
MDA-MB-231 breast = tested on: MDA-MB-231 breast
RXF 393 renal = tested on: RXF 393 renal
SF-268 CNS = tested on: SF-268 CNS
SF-295 CNS = tested on: SF-295 CNS
SF-539 CNS = tested on: SF-539 CNS
UACC-257 melanoma = tested on: UACC-257 melanoma
M14 melanoma = tested on: M14 melanoma

Compound | growth (DU-145 prostate) | growth (K-562 leukemia) | growth (MALME-3M melanoma) | growth (MDA-MB-231 breast) | growth (RXF 393 renal) | growth (SF-268 CNS) | growth (SF-295 CNS) | growth (SF-539 CNS) | growth (UACC-257 melanoma) | growth (M14 melanoma)
CN1C(=O)/C(=C/c2ccc(C(=O)Nc3ncc(Cc4cccc(Cl)c4)s3)cc2)SC1=S | 66.3% | 55.1% | 67.9% | 77.4% | 64.4% | 61.7% | 31% | 67.5% | 79.8% | 17%
COc1ccc(Oc2nc(Nc3ccc(N4CCOCC4)cc3)ncc2NC(=O)Nc2cc(OC)cc(OC)c2)cc1 | 12.8% | 19.9% | 7.76% (active) | 1.79% (active) | -29.2% (active) | 34.3% | 34.4% | -32.5% (active) | 35.9% | 21.4%
O=C1NC(=O)/C(=C/c2c(-c3ccccc3)nc3sc(COc4ccccc4)nn23)S1 | 105% | 82.6% | 102% | 73.3% | 112% | 106% | 94.3% | 103% | 104% | 96.1%
COc1cccc(-c2cc(-c3cccc(Cl)c3)c(C#N)c(=O)[nH]2)c1 | 88% | 31.3% | 69.8% | 96.1% | 75% | 79.1% | 74.2% | 74.5% | 85.5% | 58.3%
COc1cccc(CNc2c3ccccc3nc3ccccc23)c1 | 53.3% | 6.57% (active) | 44% | 49.9% | 13.8% | 71.2% | 36% | 19.4% | 55% | 35.2%
COc1cc(-c2nc3c(ncc4ccc(=O)n(-c5ccccc5)c43)s2)cc(OC)c1OC | 80.2% | 90.5% | 65.4% | 64.1% | 48.2% | 69.1% | 90.4% | 57.4% | 101% | 87.6%
COc1cc(OC)c(/C=C/C(=O)c2c(O)cc(OC)c(C3CCN(C)CC3)c2OC)c(OC)c1 | -36.2% (active) | 9.67% (active) | -92.2% (active) | -68.1% (active) | -75.1% (active) | -70.9% (active) | -79.9% (active) | -91.4% (active) | -81.7% (active) | -92.7% (active)
[2H]C([2H])([2H])Oc1ccc(F)cc1/C=C/C(=O)/C=C(/C=C/c1cc(F)ccc1OC([2H])([2H])[2H])OB(F)F | 85.1% | 47.6% | 68.7% | 98.4% | 100% | 98.6% | 101% | 113% | 78.7% | 70.1%
COc1cccc(NCc2nnc(Nc3ccc(Cl)cc3)c3ccccc23)c1 | 8.3% (active) | 2.2% (active) | -22% (active) | -27.1% (active) | -11.6% (active) | 2.52% (active) | -22.6% (active) | -10.2% (active) | -39.7% (active) | -15.7% (active)
COc1cnc2c(c1)C(=O)c1c-2n(CCCCl)c(=O)c2ccncc12 | 76% | 38.7% | 103% | 81.4% | 81% | 57.6% | 36.6% | 56.1% | 70% | 67.5%
COc1cc(OC)cc(-c2ccc(-c3ccc(C(=N)N)o3)o2)c1 | 60.2% | 4.64% (active) | 71.3% | 0.981% (active) | 58.2% | 62.6% | 86.3% | 73.1% | 45.4% | 25.1%
CCCCCN(CCCCC)CC(O)c1cc(C)c2ccc3cc(C(C)C)ccc3c2c1 (stereo not given) | -77.1% (active) | -16.2% (active) | 53.9% | -47.6% (active) | -88.2% (active) | -61.7% (active) | 103% | -78.3% (active) | 105% | 20.3%
CC(=O)c1ccc(Nc2nccc(-c3ccc4ccccc4c3)n2)cc1 | 105% | 59.6% | 101% | 102% | 85.1% | 93.6% | 100% | 100% | 104% | 97.6%
CCOC(=O)c1c(C)nc2ccccc2c1/C=C/c1cccs1 | 95.5% | 50.3% | 112% | 82.7% | 93.8% | 89.4% | 65.6% | 93.2% | 91.8% | 93.4%
